Screens deposited in PubChem by National Center for Advancing Translational Sciences (NCATS).
CtBP-E1A inh: blocks the CtBP interaction with E1A. AlphaScreen GST-E1A/His-CtBP binding, 1536-well; stronger effect = lower value. activity change, % (test concentration not listed). hit rate 0.49% among 340,000; in the data active means activity change below about -65%; inconclusive means mostly about -30% to -63%
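GST-E1A and His-tagged CtBP (125 nM each as 5X stock) were preincubated with pin-transferred compound for 2 h at 37 °C in the dark, then glutathione donor and nickel acceptor beads were added for 1 h before AlphaScreen reading.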
DT40 TDP1 CPT: DT40-hTDP1 cell growth loss with CPT; chicken DT40 Tdp1-/-;hTDP1 cells + 20 nM CPT, ATP luminescence, 48 h; Potency, µM (doses to about 46.2 µM), inactives show at the top dose activity change, negative = growth inhibition, most hits filed as inhibitors; hit rate 12% among 420,000; further: potency means the concentration at half of the fitted maximal effect; nearly all actives have a fitted effect of over 55% in size
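Cell growth measured by CellTiter-Glo luminescence after a minimum 48 h, 37 C compound exposure with 20 nM CPT in Tdp1-knockout DT40 cells stably expressing hTDP1, seeded 400/well; qHTS titration format.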
Six1-Eya2 blk: Six1/Eya2 interaction inhibition; Q15475+O00167; AlphaScreen GST-Six1/His-Eya2 binding, biochemical; stronger effect = lower value; activity change, % (test concentration not listed); hit rate 0.56% among 360,000; AID 651725; in the data active means activity change below about -65%; inconclusive means mostly about -30% to -63%
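AlphaScreen luminescence read after one hour at 37 °C in darkness. Pin-transferred compounds met GST-Six1 and His-Eya2 protein (5X stock 250 nM/500 nM) plus glutathione donor and Ni-chelate acceptor beads (5X, 50 ug/mL).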
TDP1 cell noCPT: qHTS for Inhibitors of human tyrosyl-DNA phosphodiesterase 1 (TDP1): qHTS in cells in absence of CPT; DT40 Tdp1-/- hTDP1 cells, no CPT, ATP luminescence, 48 h; hit rate 15% among 420,000; Potency, µM (doses to about 46.2 µM), inactives show at the highest dose activity change, negative = growth inhibition, actives largely listed as inhibitors; further: potency means the concentration at half of the fitted maximal effect; nearly all actives have a fitted effect of over 55% in size
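Chicken DT40 Tdp1-/- cells complemented with human TDP1, screened without camptothecin (DMSO vehicle only), 400 cells/well. Compounds pin-transferred, cells incubated at 37 °C for at least 48 hr. Growth read as ATP-dependent luminescence (CellTiter-Glo, 30 min at RT).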
IL1B secr inh: inflammasome signaling inhibition, IL-1 beta readout. THP-1 LPS/ATP IL-1B secretion, AlphaLISA, 16 h; stronger effect = lower value. activity change, % at 57.5 µM. hit rate 4.7% among 360,000; in the data active means activity change below about -50%; inconclusive means mostly about -30% to -49%
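Secreted IL-1B measured by AlphaLISA bead assay after 16 h compound exposure of THP-1 cells; compounds (final up to 57.5 uM) added 1 h before LPS (250 ng/mL) and ATP (1.25 mM) stimulation; lower signal means less secretion.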
TDP1 inh: blocks human tyrosyl-DNA phosphodiesterase 1. Q9NUW8. recombinant TDP1, AlphaScreen DNA substrate cleavage. Potency, µM (series often up to 130 µM), for inactives: top-dose activity change, negative = inhibition, actives largely listed as inhibitors. hit rate 0.28% among 350,000. AID 485290; further: potency means the concentration at half of the fitted maximal effect; nearly all actives have a fitted effect of over 40% in size
Target sequence (Q9NUW8 whole entry, looked up): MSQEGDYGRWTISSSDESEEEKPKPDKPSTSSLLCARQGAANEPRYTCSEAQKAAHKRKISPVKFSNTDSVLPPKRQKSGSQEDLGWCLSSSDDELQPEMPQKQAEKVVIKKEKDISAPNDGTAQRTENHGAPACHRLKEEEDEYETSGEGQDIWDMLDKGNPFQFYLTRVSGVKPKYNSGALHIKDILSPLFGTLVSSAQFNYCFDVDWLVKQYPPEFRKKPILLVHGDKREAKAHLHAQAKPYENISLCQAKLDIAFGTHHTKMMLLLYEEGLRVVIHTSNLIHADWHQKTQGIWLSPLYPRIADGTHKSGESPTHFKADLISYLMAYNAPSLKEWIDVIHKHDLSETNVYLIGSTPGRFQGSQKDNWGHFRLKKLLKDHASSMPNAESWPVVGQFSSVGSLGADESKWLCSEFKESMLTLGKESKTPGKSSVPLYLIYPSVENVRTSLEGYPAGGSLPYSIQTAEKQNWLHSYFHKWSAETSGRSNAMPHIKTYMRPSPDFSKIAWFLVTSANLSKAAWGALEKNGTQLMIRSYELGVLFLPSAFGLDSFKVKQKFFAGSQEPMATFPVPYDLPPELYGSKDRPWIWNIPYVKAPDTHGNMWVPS
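Recombinant E. coli-expressed Tdp1 (1 nM) preincubated with compound 15 min at RT, then 5'-biotin/3'-phosphotyrosine-FITC DNA substrate (15 nM) added for 5 min. AlphaScreen beads (10 ug/ml) added, 10 min RT; tyrosine-FITC cleavage read as signal loss.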
An asterisk follows results filed as active; ? = inconclusive; / = no result given; ! = a repeat was not active; [ ] = remark or other dose. Sampled rows, rich in hits. Any-hit rate of the full collection: about 18%. Unless noted, the call rests on the fitted dose curve; in most records, active means well fitted curve in the direction sought with a large enough effect; inconclusive means small, poorly fitted or top-dose-only effect, or another doubt; inactive means no such curve, though single readings can be large; an effect the other way counts as inactive or inconclusive. On the % scale 0 is the no-effect control and ±100 the full control effect.

SMILES | CtBP-E1A inh | DT40 TDP1 CPT | Six1-Eya2 blk | TDP1 cell noCPT | IL1B secr inh | TDP1 inh
CCCCn1c(/N=C/c2c[nH]c3ccccc23)nc2ccccc21 | 1 | ? | -17 | 21µM* | -52* | 2%
CCOc1ccc(NC(=O)C2CCCN(S(=O)(=O)c3cccc4nsnc34)C2)cc1 (configuration not stated) | 11 | 23µM* | 1 | 16µM* | 13 | 5%
Cc1cc(C)n2c(Nc3ccc(Cl)cc3)c(-c3ccsc3)nc2n1 | / | ? | / | ? | / | 3%
CCOC(=O)c1[nH]c2ccccc2c1NC(=O)c1ccc(S(=O)(=O)N2CCCC2)cc1 | -2 | ? | -1 | ? | -5 | 0%
c1ccc2c(-c3nc4ccccc4[nH]3)cccc2c1 | 4 | 9.2µM* | 9 | 4.6µM* | 35 | /
O=C1C2C3c4ccccc4C(c4ccccc43)C2C(=O)N1c1cccnc1 (configuration not stated) | 5 | 0% | 6 | 0% | -4 | 3%
O=C(C1CCCCN1S(=O)(=O)c1ccccc1)N1CCN(C(c2ccccc2)c2ccccc2)CC1 (configuration not stated) | -4 | 23µM* | -11 | 21µM* | 12 | -1%
Cc1nnc2ccc(Oc3ccc(-c4ccccc4)cc3)nn12 | -10 | 13µM* | -4 | ? | -6 | 0%
Cc1ccc(NC(=O)COc2ccc(CCO)cc2-n2nc3ccccc3n2)cc1C | -20 | ? | -6 | 12µM* | -6 | 3%
COc1ccccc1NC(=O)c1nc[nH]c1C(=O)Nc1ccccc1OC | -3 | -28% | 0 | ? | 8 | -2%
Cc1csc2nc(-c3ccc(NS(=O)(=O)c4cccc(F)c4)cc3)cn12 | / | ? | / | 16µM* | / | 5%
CCCN1CCc2c(sc(NC(=O)c3ccc(S(=O)(=O)N4CCCC4)cc3)c2C(N)=O)C1 | 3 | ? | 12 | -13% | 14 | -16%
Cc1ccc(C(=O)NCC(=O)Nc2cc(C)ccn2)cc1 | 4 | 6% | 4 | 7% | 17 | 3%
Clc1cccc(Cc2c(-c3ccco3)nc3ccc(Br)cn23)c1 | -8 | ? | ? | 23µM* | -14 | /
CCc1cc(C(=O)OC)c(NC(=O)CC2Nc3cc(C)c(C)cc3NC2=O)s1 (configuration not stated) | -4 | -13% | 6 | -8% | 0 | 0%
Cc1c(OC(C)C(=O)NCc2cccnc2)ccc2c3c(c(=O)oc12)CCCC3 (configuration not stated) | -12 | ? | -6 | ? | -25 | 5%
COc1ccccc1OCCCn1c(C2CC(=O)N(c3ccccc3Cl)C2)nc2ccccc21 (configuration not stated) | / | 13µM* | / | 6.5µM* | / | 10%
CS(=O)(=O)N1N=C(c2cccs2)CC1c1ccccc1O (configuration not stated) | -2 | -5% | 8 | -7% | -4 | 5%
COc1ccc(N2CCN(C(=O)c3nn(C)c4c3CS(=O)(=O)c3ccccc3-4)CC2)cc1 | 3 | 23µM*! | 2 | ? | 18 | 6%
CCOC(=O)c1ccc2ncc(C(=O)OCC)c(NCCN(C)C)c2c1 | 5 | 3% | 4 | -16% | ? | /
Cc1cn([C@H]2C[C@H](O)[C@@H](/C=C/C(=O)NCCc3ccc(S(N)(=O)=O)cc3)O2)c(=O)[nH]c1=O | -16 | 4% | 10 | 13% | -22 | /
COc1cccc(S(=O)(=O)Nc2ccc3sc(C)nc3c2)c1 | -4 | ? | -1 | 23µM* | 26 | -8%
Cc1ccc(C(=O)C=CNNC(=O)c2ccccc2)cc1 | / | ? | 6 | ? | 6 | /
